From PubChem
A3A deaminase = APOBEC3A ssDNA deaminase inhibitors, primary screen, selectivity assay for APOBEC3G inhibitor project, biochemical, FAM/TAMRA oligo cleavage fluorescence; recombinant A3A, FAM/TAMRA ssDNA deamination fluorescence; inhibition, % at 20 µM; 0.41% of 330,000 active; AID 493011, 2011;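 active = at least 40% inhibition at 20 µM here, with at most 30% in a related deaminase screen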;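 note: plate controls were A3A with DMSO for no effect and wells lacking A3A enzyme for full effect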
Target sequence (P31941 whole entry, looked up): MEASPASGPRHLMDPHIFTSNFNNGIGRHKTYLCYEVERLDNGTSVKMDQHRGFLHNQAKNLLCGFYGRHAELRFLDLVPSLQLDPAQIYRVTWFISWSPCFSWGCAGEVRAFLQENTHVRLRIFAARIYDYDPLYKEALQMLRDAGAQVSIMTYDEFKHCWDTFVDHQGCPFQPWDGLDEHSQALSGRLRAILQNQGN
NadD inh = inhibitors of S. aureus NadD, primary screen, biochemical, colorimetric, uHTS; Nicotinate-nucleotide adenylyltransferase NadD (Staphylococcus aureus N315); purified NadD enzyme, colorimetric absorbance read-out; inhibition, % at 20 µM; 0.78% of 360,000 active; AID 602399, 2012; in the data active = inhibition above about 26%
PfG6PD inh = PfG6PD enzyme inhibitors, primary screen, biochemical, fluorescence intensity, uHTS. 0.78% of 350,000 active. AID 504690, 2011. PfGluPho enzyme, NADPH resazurin-diaphorase fluorescence. inhibition, % at 20 µM;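 active = inhibition reaching at least a set limit at 20 µM in the primary screen, cut at about 59% in these data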;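 note: 0% = DMSO wells with substrate and 100% = DMSO wells lacking glucose-6-phosphate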
APOBEC3G inh = APOBEC3G DNA deaminase inhibitors, primary screen, biochemical, fluorescence, single-stranded DNA substrate, uHTS; DNA dC->dU-editing enzyme APOBEC-3G (Homo sapiens), Q9HC16; recombinant A3G, ssDNA deamination FAM/TAMRA fluorescence; inhibition, % at 20 µM; 0.28% of 330,000 active; AID 493012, 2011;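 active = inhibition of at least 40% at 20 µM, with no more than 30% in the related APOBEC3A deaminase screen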;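 note: plate controls were DMSO wells with A3G for no effect and wells lacking A3G enzyme for full effect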
Target sequence (Q9HC16 whole entry, looked up): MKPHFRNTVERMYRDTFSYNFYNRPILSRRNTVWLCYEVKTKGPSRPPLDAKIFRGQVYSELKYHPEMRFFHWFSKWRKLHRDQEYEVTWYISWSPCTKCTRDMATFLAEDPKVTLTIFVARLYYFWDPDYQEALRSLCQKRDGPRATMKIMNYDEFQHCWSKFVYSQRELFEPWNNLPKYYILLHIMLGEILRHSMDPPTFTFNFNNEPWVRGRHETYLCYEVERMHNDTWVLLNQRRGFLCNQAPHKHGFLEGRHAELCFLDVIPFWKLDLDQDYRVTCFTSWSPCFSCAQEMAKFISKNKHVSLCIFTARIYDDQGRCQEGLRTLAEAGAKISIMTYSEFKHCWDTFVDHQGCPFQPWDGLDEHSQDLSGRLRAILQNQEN
H9c2 protect = cardioprotection against H2O2-induced cell death, primary screen, uHTS, H9c2 cells, ATPLite luminescence | H9c2 cardiomyocytes, H2O2 injury protection, 2 h | protection from H2O2 cell death, % at 20 µM | 0.63% of 360,000 active;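 active = compounds giving at least 50% protection of heart cells from peroxide-induced death in the single-dose screen, raw or plate-pattern-corrected value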;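 note: 0% = DMSO wells with peroxide and 100% = DMSO wells without peroxide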
TAG inh = inhibitors of triacylglycerol accumulation, primary screen, cell-based, uHTS, fluorescence, H9c2; inhibition, % at 12.5 µM; H9c2 cells, Nile Red lipid (TAG) fluorescence; cells loaded with 200 µM oleic acid; 0.66% of 230,000 active;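 active = pattern-corrected inhibition of lipid staining of at least 50% with the nuclear-stain viability signal not falling by more than 50%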;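 note: 0% = DMSO wells and 100% = triacsin C control wells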
Starred values were filed as active, the others as inactive. Shown are actives, neighbours in structure and some others; about 2.9% of the full set was active somewhere.

What do the screens show for `COc1ccc(/C=C2\C(=O)N(c3c(Cl)cc(Cl)cc3Cl)N=C2NC(=O)c2cccc([N+](=O)[O-])c2)cc1`?
NadD inh: 84*; PfG6PD inh: 55; H9c2 protect: -18

Results for CCOC(=O)[C@H]1[C@H]2COc3ccc(Br)cc3[C@@H]2N2C(=O)c3ccc(C)cc3NC(=O)[C@@]12C ?
A3A deaminase: 0; NadD inh: 3; PfG6PD inh: 6; APOBEC3G inh: -10; H9c2 protect: 6; TAG inh: 2

Results for CC(C)C(=O)N1CCN(c2ccc(NC(=O)COc3ccccc3[N+](=O)[O-])cc2)CC1 ?
A3A deaminase: -3; NadD inh: 1; PfG6PD inh: -2; APOBEC3G inh: -2; H9c2 protect: 72*

How did CCOc1cc(Br)cc(C(c2c(C(=O)O)[nH]c3ccccc23)c2c(C(=O)O)[nH]c3ccccc23)c1O do in these assays?
A3A deaminase: 0; NadD inh: 17; PfG6PD inh: -17; APOBEC3G inh: -10; H9c2 protect: -2; TAG inh: -3

How did CC(O)CCC(=O)NNC(=S)Nc1ccccc1 (stereo not drawn) do in these assays?
A3A deaminase: -3; NadD inh: 3; PfG6PD inh: 9; APOBEC3G inh: -9; H9c2 protect: -1; TAG inh: 3

How did COc1cccc(-c2cnc3c(NC=O)cc(-c4ccc(O)c(OC)c4)cn23)c1 do in these assays?
NadD inh: 17; H9c2 protect: 85*; TAG inh: 4

Results for O=S(=O)(O)c1cc(O)c(N=Nc2ccc(O)cc2O)c2ccccc12 ?
NadD inh: 10; PfG6PD inh: 8; H9c2 protect: -10; TAG inh: 11

How did N#C/C(=C\c1ccc(O)c(O)c1)C(=O)NCCc1ccccc1 do in these assays?
A3A deaminase: -5; NadD inh: 0; PfG6PD inh: -28; APOBEC3G inh: -4; H9c2 protect: 77*; TAG inh: 10

How did Cc1c(C(C)CCCO)oc(=O)c2c1Oc1c(C)c(C(C)C[C@H](C)O)oc(=O)c1C2 (stereo partly drawn) do in these assays?
A3A deaminase: -2; NadD inh: 3; PfG6PD inh: -15; APOBEC3G inh: -4; H9c2 protect: 11; TAG inh: -8

How did CCN(CC)S(=O)(=O)c1ccc(Cl)c(C(=O)Nc2ccc(Cl)cc2[N+](=O)[O-])c1 do in these assays?
A3A deaminase: 1; NadD inh: -7; PfG6PD inh: 11; APOBEC3G inh: 0; H9c2 protect: -10

What do the screens show for `O=c1cc(-c2ccccc2)cc(-c2ccccc2)n1O`?
A3A deaminase: 0; NadD inh: 10; PfG6PD inh: -37; APOBEC3G inh: -8; H9c2 protect: 63*; TAG inh: 16

Results for NS(=O)(=O)c1ccc(CCN2C(=O)/C(=C\c3ccc(Cl)cc3)SC2=S)cc1 ?
A3A deaminase: 3; NadD inh: 33*; PfG6PD inh: -22; APOBEC3G inh: -3; H9c2 protect: -5

How did CCOC(=O)c1c(C)oc2c1c1c(c3ccccc32)OCN(Cc2ccccn2)C1 do in these assays?
A3A deaminase: -5; NadD inh: 5; PfG6PD inh: 23; APOBEC3G inh: -6; H9c2 protect: 54*; TAG inh: 5

How did Cc1ccc(-c2nn3c(C)nnc3s2)cc1NC(=O)COc1ccc(Cl)cc1 do in these assays?
A3A deaminase: -1; NadD inh: 4; PfG6PD inh: -5; APOBEC3G inh: -2; H9c2 protect: 50*; TAG inh: 13

What do the screens show for `O=c1[nH]cnc2sc3c(c12)CCC3`?
A3A deaminase: -8; NadD inh: -5; PfG6PD inh: -2; APOBEC3G inh: -8; H9c2 protect: 60*; TAG inh: -3

How did O=C(Nc1nc(-c2ccccn2)cs1)c1ccccc1-n1cnnn1 do in these assays?
A3A deaminase: 7; NadD inh: -3; PfG6PD inh: 29; APOBEC3G inh: -1; H9c2 protect: 63*; TAG inh: 51*

What do the screens show for `CCOC(=O)c1cc2c(OC)c(OC)ccc2c2[nH]cc(C#N)c(=O)c12`?
NadD inh: -12; PfG6PD inh: -9; H9c2 protect: -6; TAG inh: 1

How did COc1ccc(OC)c(Nc2cc3ccccc3c(=O)[nH]2)c1 do in these assays?
A3A deaminase: -3; NadD inh: 2; PfG6PD inh: 36; APOBEC3G inh: -10; H9c2 protect: 54*; TAG inh: 28

How did c1ccc(C2=Nn3c(Cn4nnc5ccccc54)nnc3SC2)cc1 do in these assays?
A3A deaminase: 9; NadD inh: 0; PfG6PD inh: 26; APOBEC3G inh: 3; H9c2 protect: 0; TAG inh: 2

What do the screens show for `CC(=NNc1nc2ccccc2o1)c1ncccn1`?
NadD inh: -5; PfG6PD inh: 3; H9c2 protect: 9; TAG inh: 51*

Results for O=C(O)c1ccc(N=Cc2c(O)ccc3oc4c(c23)CCCC4)cc1 ?
A3A deaminase: 0; NadD inh: -2; PfG6PD inh: -10; APOBEC3G inh: -2; H9c2 protect: 62*; TAG inh: 7

How did CCCCn1c(N)c(N(CC(C)C)C(=O)CCC2CCCCC2)c(=O)[nH]c1=O do in these assays?
A3A deaminase: 1; NadD inh: 3; PfG6PD inh: -2; APOBEC3G inh: -1; H9c2 protect: -2; TAG inh: -29

What do the screens show for `Fc1cccc(-n2cc(-c3ccccc3)c3c(=S)nc[nH]c32)c1`?
A3A deaminase: -4; NadD inh: 11; PfG6PD inh: -13; APOBEC3G inh: -3; H9c2 protect: 64*

Results for O=C1CC(N2CCN(S(=O)(=O)c3ccccc3F)CC2)C(=O)N1c1ccccc1F (stereo not drawn) ?
NadD inh: 7; PfG6PD inh: 0; H9c2 protect: 5; TAG inh: -27

Results for COCCn1nnnc1C(C(C)C)N(Cc1ccccc1)Cc1cc2cc(OC)ccc2[nH]c1=O (stereo not drawn) ?
NadD inh: 5; PfG6PD inh: 15; H9c2 protect: 42; TAG inh: -9

Results for Cc1nc(-c2ccc([N+](=O)[O-])cc2)nc2[nH]ccc(=O)c12 ?
A3A deaminase: -1; NadD inh: 7; PfG6PD inh: -4; APOBEC3G inh: -7; H9c2 protect: 2
